Records with an inconclusive call do not appear. Where a call stands in place of a potency, no number is given. Calls of active or inactive are those of the source. The call rests on the fitted dose curve; in most records, active means well fitted cell-killing curve with a large enough effect in the repeat runs; inconclusive means weak or mixed curves; inactive means flat fitted curve, though single readings scatter.
Assay: qHTS RealTime-Glo MT Cell Viability Assay in HepG2 cells - 8 hour (AID 1224873); further: nearly all actives have a fitted effect of over 55% in size
Details: RealTime-Glo luminescence; series mostly up to 76.8 µM
Text: National Center for Advancing Translational Sciences [NCATS]
NIH Chemical Genomics Center [NCGC]
U.S. Environmental Protection Agency [EPA]
National Institutes of Environmental Health Sciences [NIEHS]
National Toxicology Program [NTP]
U.S. Food and Drug Administration [FDA]
Measure of cell viability is critical in the cell-base assay. Analysis of cell viability is necessary for the characterization of cell responses to cytotoxic drugs and environmental stress. A RealTime-Glo MT Cell Viability Assay to monitor cell viability in real time of continues cell culture during 40 hours of compound treatment was used to screen Tox21 10K library compounds in HepG2 cells. The RealTime-Glo MT Cell Viability Assay is a nonlytic, homogeneous, bioluminescent method to measure cell viability in real time using a simple, plate-based method. The assay involves adding NanoLuc luciferase and a cell-permeant prosubstrate to cells in culture. Viable cells reduce the proprietary prosubstrate to generate a substrate for NanoLuc luciferase. This substrate diffuses from cells into the surrounding culture medium, where it is rapidly used by the NanoLuc Enzyme to produce a luminescent signal. The signal correlates with the number of viable cells, making the assay well suited for cytotoxicity studies.
Tox21 Assay Protocol Summary:
The mixture of HepG2 cell suspension and reagents were dispensed at 600cells/6 ul/well in 1536-well tissue culture treated black solid bottom plates using a Multidrop dispenser. After the assay plates were incubated at a 37 C/5% CO2 incubator for 5 hours, 23 nL of compounds dissolved in DMSO, positive and negative controls was transferred to the assay plate by a pintool work station. The plates were incubated at 37 C for 40 hours. The luminescence intensity were measured at 0h, 8h, 16h, 24h, 32h and 40h time points using ViewLux plate reader during compound treatment.
Potency means the concentration at half of the fitted maximal effect.

Row | Structure (SMILES) | Potency
1 | Brc1cccc(-c2ccccc2)c1 | inactive
2 | N#Cc1c[nH]cc1-c1cccc2c1OC(F)(F)O2 | inactive
3 | Oc1cccc(Cl)c1Cl | inactive
4 | COc1c2c(cc3c1OCO3)CCN(C)C2 | inactive
5 | C#CCO | inactive
6 | CO/N=C(/C1=NOCCO1)c1ccccc1Oc1ncnc(Oc2ccccc2Cl)c1F | inactive
7 | CC(C)N(C(=O)SC/C(Cl)=C/Cl)C(C)C | inactive
8 | ClC1(Cl)C2(Cl)C3(Cl)C4(Cl)C(Cl)(Cl)C5(Cl)C3(Cl)C1(Cl)C5(Cl)C24Cl (stereo not given) | inactive
9 | CC(C)(C)c1ccc(OP(=O)(Oc2ccccc2)Oc2ccccc2)cc1 | inactive
10 | CCCN | inactive
11 | O=[N+]([O-])c1ccc(Cl)c(Cl)c1Cl | inactive
12 | CC(=O)[O][Sn]([c]1ccccc1)([c]1ccccc1)[c]1ccccc1 | 11 µM (active)
13 | CCC(C)Br (stereo not given) | inactive
14 | C1=CCC=C1 | inactive
15 | O=C(Cl)c1ccccc1F | inactive
16 | CCC[CH2][Sn]([CH2]CCC)([CH2]CCC)[CH2]CCC | 11 µM (active)
17 | CC[C@]1(O)CC[C@H]2[C@@H]3CCC4=CCCC[C@@H]4[C@H]3CC[C@@]21C | inactive
18 | ClC1=C(Cl)[C@]2(Cl)[C@H]3[C@H]([C@@H]4C=C[C@H]3C4)[C@@]1(Cl)C2(Cl)Cl | 49 µM (active)
19 | Oc1cc(Cl)cc(Cl)c1 | inactive
20 | O=C(NC(=O)c1ccccc1Cl)Nc1ccc(OC(F)(F)F)cc1 | inactive

Row | Structure (SMILES) | Potency
21 | CCO/N=C(\CC)C1=C(O)CC(c2c(C)cc(C)cc2C)CC1=O (stereo not given) | inactive
22 | O=c1[nH]c2cc(Cl)ccc2n1C1CCNCC1 | inactive
23 | S=C=Nc1ccccc1 | inactive
24 | CN=C=O | inactive
25 | CN/C(=N\[N+](=O)[O-])NCc1cnc(Cl)s1 | inactive
26 | CSC(C)(C)/C=N/O | inactive
27 | COC(=O)c1cc(Oc2ccc(Cl)cc2Cl)ccc1[N+](=O)[O-] | inactive
28 | Cc1ccn2nc(S(=O)(=O)Nc3c(F)cccc3F)nc2n1 | inactive
29 | C[C@]12Cc3cn[nH]c3C[C@@H]1CC[C@@H]1[C@@H]2CC[C@@]2(C)[C@H]1CC[C@]2(C)O | inactive
30 | [O-][Cl+3]([O-])([O-])O | inactive
31 | NC1CCC(CC2CCC(N)CC2)CC1 (stereo not given) | inactive
32 | COP(=S)(OC)Oc1nc(Cl)c(Cl)cc1Cl | inactive
33 | CCCCCCC[CH2][Sn]([Cl])([Cl])[CH2]CCCCCCC | inactive
34 | ClC1=C(Cl)[C@]2(Cl)[C@@H]3[C@H]4C[C@H]([C@@H]5O[C@H]45)[C@@H]3[C@@]1(Cl)C2(Cl)Cl | inactive
35 | CSSC | inactive
36 | CNC(=O)CSP(=O)(OC)OC | inactive
37 | Oc1ccc(Cl)c(Cl)c1 | inactive
38 | C=Cc1cccc(CCl)c1 | inactive
39 | Nc1ccccc1-c1ccccc1 | inactive
40 | COC(=O)C(C)N(C(=O)c1ccco1)c1c(C)cccc1C (stereo not given) | inactive
